Test results taken from PMC12136788.
Changes are numbered by the printed parent chain. In all, about 24,000 sequences were measured (“enrichment r”: median about 0.99, highest 2% from about 3.7 on). The sample as a whole holds a higher share of the highest values than the screen did.

T1: UNK ZnF1-3 (human, UniProt Q9C0B0 31-174)
T1 sequence: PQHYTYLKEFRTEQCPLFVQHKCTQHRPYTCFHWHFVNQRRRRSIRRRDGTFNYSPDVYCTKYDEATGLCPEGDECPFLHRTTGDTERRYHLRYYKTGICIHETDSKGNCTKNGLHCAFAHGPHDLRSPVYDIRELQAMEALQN

B1: chr16:94664806:94664807:+_ENSMUSG00000040785_ENSMUST00000117648|mus_hu|motif|central (ssRNA)
RNA: GGGAGUUCUACAGUCCGACGAUCAUGAUGACCCUCAAAAUAGGCAGCAGCAUUUUUAUCUGCUCUGUCAUUGGCGGCAAAAGACGGCACCACUGGUACUGAUCUUGGUAGCUGAUAUUCAGGAGAAAGGCUGGCCAAGGGUGUCAACAGAGGAUUGAGCAUCA
B2: chr7:7679991:7679992:-_ENSG00000106399_ENST00000396682|hu_hu|hu_hu_hu_mus_False|1_8 (ssRNA)
RNA: GGGAGUUCUACAGUCCGACGAUCUGGGAUGAAUCUUUUCCAGCUUCCCCACGAAGCACACGGGCCGGUCGAUAUACUGUGGUAACAUGCUGGCGUUGACGCGCGCUUUGGGGAGCUGCAUUAUGUCCACCAUGAUUAUGGUCCCAACAGAGGAUUGAGCAUCA
B3: chr13:100200574:100200575:-_ENSMUSG00000052727_ENSMUST00000064762|mus_hu|motif|central (ssRNA)
RNA: GGGAGUUCUACAGUCCGACGAUCAUAAUCUUCUUCAUCUGGGGACCUGGUUGUUUCCUCAGGCUUUUGAUAGGCAUAGCGGAAGUCACCAGGUGUCUUCCCUCCACUGUCCUUCUCCAGGCCAGGUGUGGACAAAUCUCUAUUCAACAGAGGAUUGAGCAUCA
B4: chr2:48026839:48026840:+_ENSG00000116062_ENST00000540021|hu_hu|hu_hu_hu_mus_False|58_68 (ssRNA)
RNA: GGGAGUUCUACAGUCCGACGAUCAUAGUGAGCCACUAGCGUCCUAAAUCUGGAACAGUGGCGGUCAUCUGAAAACUGACCUAUGAAAAACUUGCCCAGUGAAGUGUCCACAAAGCAAACACCAUACACACGAGUGUGACCAGACAACAGAGGAUUGAGCAUCA
B5: chrX:98862621:98862622:+_ENSMUSG00000034160_ENSMUST00000044475|mus_hu|mus_mus_mus_hu_False|48_68 (ssRNA)
RNA: GGGAGUUCUACAGUCCGACGAUCCUGCAUCUCCUUUAGAGUGUUUCCCAUAUUAGAGUAGGCAUCAGCAAAUGUAGGACUGAUUCGUAUGGCUUCUUUAUAAUGCAUCAGAGCUUCCUGCAGUUUUCCCUGCUGCUGCAGUACCAACAGAGGAUUGAGCAUCA
B6: chr4:109959997:109959998:-_ENSMUSG00000028546_ENSMUST00000106598|mus_hu|FALSE|FALSE (ssRNA)
RNA: GGGAGUUCUACAGUCCGACGAUCUGUUAUAUAUAAUUAAAGAUCCACAAAACACAGUGUGGAUGAUUGUAAAGCAAAUCAAUUAUUUUUGGGGGGGUGGGCGGGGGAGAGAAAGAAAAAAAAGAAAAGGAGCAGUGAGCUGAACAACAGAGGAUUGAGCAUCA
B7: chr1:205685097:205685098:-_ENSG00000069275_ENST00000367142|hu_hu|motif|central (ssRNA)
RNA: GGGAGUUCUACAGUCCGACGAUCUAUCAAGCCUGACUAUUGAGCACCUGUAUCCAGUUGAGUCACCACCACUGUCCUCCGGUUUGCAUGCAUGAUUUGAGGGGAAGACUAGAGUGUUUUAAAUCAUCAAUAAAAAGUGGAGAACAACAGAGGAUUGAGCAUCA
B8: chr8:73998637:73998638:+_ENSMUSG00000074247_ENSMUST00000124745|mus_hu|FALSE|FALSE (ssRNA)
RNA: GGGAGUUCUACAGUCCGACGAUCCUUGAUACAGGUUACAGCAUAAAUAAAAACUCAAGGAAAAUAAAUACAUCGGCUCCUAUGAGGUUGGAAGUGGUGUGGACGCAGGGUGUGGAUGGGCCGGCAGGGAGGCGGGCGGGCGGGCAACAGAGGAUUGAGCAUCA
B9: chr16:49913422:49913423:+_ENSMUSG00000055447_ENSMUST00000084838|mus_mus|FALSE|FALSE (ssRNA)
RNA: GGGAGUUCUACAGUCCGACGAUCGCUCUCUACGAUUGUAUAAGUGGAGGGCAGACAAUAAAUAAAAAUUGAAUAGAGGCUAUGACAGCAGAAAUCGGGAUUUGGGAGAGAAAAGCGCAUUGUGGGACAAAACAGAUGCGUGGUCAACAGAGGAUUGAGCAUCA
B10: chr1:46159212:46159213:+_ENSG00000159596_ENST00000372025|hu_mus|hu_hu_hu_mus_True|8_68 (ssRNA)
RNA: GGGAGUUCUACAGUCCGACGAUCUCUGAUCCCUCCCAAGAAAGCUAGGAAACCGGCUCCAUAAGCCAUCUGAGUAAAAGCUAGGACGGGGAUAUAAGACUUUGUUAUUACCAUGAGAAGUGGGGGAGCAACGAAGGGGAUUAACAACAGAGGAUUGAGCAUCA
B11: chr12:86641468:86641469:-_ENSMUSG00000034290_ENSMUST00000040992|mus_hu|FALSE|FALSE (ssRNA)
RNA: GGGAGUUCUACAGUCCGACGAUCCAAGACCUCCCACAAUGUUGAUAAGAUUAUCAAACAUUUUGGUCUGGGGAAGAUGAAACAAAAUUAAUUUAGCUGUUUAUAGGAAGGUGGGAUGUGAGACUCAUCAAAGGUAGGAUGUGUCAACAGAGGAUUGAGCAUCA
B12: chr2:238002776:238002777:+_ENSG00000198612_ENST00000392008|hu_hu|FALSE|FALSE (ssRNA)
RNA: GGGAGUUCUACAGUCCGACGAUCGAUUGAAGUAUACGCUUGAGAGACCAGGGCAAAGGCGCGUCUCCUUGUUGCAUCUCUAAGUGCUUCCAUAAUUGGCUGGACCGUCUCAGACCACUGGUGAGCGUUGAUGGUUGUAUAGAUCAACAGAGGAUUGAGCAUCA
B13: chr1:46159212:46159213:+_ENSG00000159596_ENST00000372025|hu_mus|hu_hu_hu_mus_True|68_98 (ssRNA)
RNA: B10 RNA with C44A, A130G, C131U, G132A
B14: chr8:27092522:27092523:-_ENSMUSG00000037251_ENSMUST00000061850|mus_mus|FALSE|FALSE (ssRNA)
RNA: GGGAGUUCUACAGUCCGACGAUCAGCGGGGUGGGUUGUUGUUUGCUGUUGGUCGGUGUUUGUGAAGUGGUCGUGGGCGAAGAAGAAACAAGAAGAAAUGAGAUAUCUUGGCAGCAAAGAUCAUUGCUCCAAGGAACUCGACACCAACAGAGGAUUGAGCAUCA
B15: chr4:109959997:109959998:-_ENSMUSG00000028546_ENSMUST00000106598|mus_mus|FALSE|FALSE (ssRNA)
RNA: GGGAGUUCUACAGUCCGACGAUCUAUAUAUAUAUAUUAAAGAUCCACAGACCACAGUGUGGAUGAUUGUAAAGUAAAUCUAUUAUUGGGAGGGGGUGGGGUGGGAAAGAAAGGGGGAAAAAAAAGAGAGGAAGAAAAGGCGCACAACAGAGGAUUGAGCAUCA
B16: chr16:49913422:49913423:+_ENSMUSG00000055447_ENSMUST00000084838|mus_mus|motif|central (ssRNA)
RNA: B9 RNA with U80G, A81G
B17: chr4:109959997:109959998:-_ENSMUSG00000028546_ENSMUST00000106598|mus_mus|motif|central (ssRNA)
RNA: B15 RNA with U80G, A81G

Biological target: T1, UNK ZnF1-3
Assay: nsRBNS (natural sequence RNA bind-n-seq); RBNS binding buffer (assumed for nsRBNS): 25 mM Tris pH 7.5, 150 mM KCl, 3 mM MgCl2, 0.01% Triton X-100, 500 ug/ml BSA, 20 U/ml SUPERase-In, 4 C; UNK is unkempt and MSI1 is Musashi-1; names of the RNAs are library labels; protein concentration not given here; high values mean tight binding

Binder	binding signal [enrichment R]
B1	1.61
B2	0.387
B3	0.378
B4	1.18
B5	1.06
B6	3.98
B7	2.19
B8	3.01
B9	3.41
B10	1.56
B11	1.55
B12	0.907
B13	1.71
B14	1.76
B15	5.2
B16	3.75
B17	5.4
